Assay results taken from PubChem BioAssay (NCI).
Compounds without any hit were thinned out: in the full panel of roughly 79,000, 15% have a hit. Activity calls are given as the source filed them. Cut-off read from the data, not from the text of the source: active = growth inhibition above about 70%; inactive = the rest.

Tests used:
[1] = NCI Yeast Anticancer Drug Screen. Data for the rad52 strain (AID 147);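 note: 0% = growth of vehicle-treated control cultures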; settings: S. cerevisiae rad52 mutant growth inhibition, hits give high values
Method in brief: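 Vehicle-treated cultures served as the reference for growth inhibition of compound-exposed yeast bearing a DNA repair mutation.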

[2] = NCI Yeast Anticancer Drug Screen. Data for the wt1 strain (AID 149);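 note: 0% = growth of vehicle-treated wt1 cultures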; settings: S. cerevisiae wt1 strain (SPY 50644) growth inhibition, hits give high values
Method in brief: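 The wt1 strain was treated with compounds, and growth was compared with vehicle-treated cultures to give inhibition.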

[3] = NCI Yeast Anticancer Drug Screen. Data for the rad50EPP+ strain (AID 151);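 note: 0% = growth of vehicle-treated control cultures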; settings: S. cerevisiae rad50 mutant strain, hits give high values
Method in brief: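 In this screen, rad50EPP+ yeast were exposed to compounds. Growth inhibition was scored against vehicle-treated controls.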

[4] = NCI Yeast Anticancer Drug Screen. Data for the rad50 strain (AID 155);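 note: 0% = growth of vehicle-only cultures of the same strain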; settings: S. cerevisiae rad50 strain growth inhibition, hits give high values
Method in brief: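 Cells are treated with compound, grown, and their growth is then scored against vehicle-only cultures of the same repair-deficient yeast strain.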

[5] = NCI Yeast Anticancer Drug Screen. Data for the mec2-1 strain (AID 157); settings: S. cerevisiae mec2-1 strain, hits give high values
Method in brief: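 Vehicle-treated cultures served as reference for growth inhibition of compound-exposed mec2-1 yeast.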

[6] = NCI Yeast Anticancer Drug Screen. Data for the rad14 strain (AID 159);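 note: 0% = growth of vehicle-treated control cultures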; settings: S. cerevisiae rad14 strain growth inhibition, hits give high values
Method in brief: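 Readout: yeast growth inhibition, referenced to vehicle-only cultures. Strain bears a defined alteration in DNA damage repair.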

[7] = NCI Yeast Anticancer Drug Screen. Data for the sgs1 mgt1 strain (AID 161);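 note: 0% = growth of cultures given vehicle only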; settings: S. cerevisiae sgs1 mgt1 strain, hits give high values
Method in brief: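 Genetically altered yeast, compound exposure, growth inhibition relative to vehicle.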

[8] = NCI Yeast Anticancer Drug Screen. Data for the CLN2oe strain (AID 163);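 note: 0% = growth of vehicle-only control cultures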; settings: S. cerevisiae CLN2oe strain, hits give high values
Method in brief: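 Inhibition relative to vehicle-treated yeast is reported. Cells: strain with genetic alteration in cell-cycle control, grown with compound.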

[9] = NCI Yeast Anticancer Drug Screen. Data for the cln2 rad14 strain (AID 165);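 note: 0% = growth equal to vehicle treated cultures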; settings: S. cerevisiae cln2 rad14 strain, hits give high values
Method in brief: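 Each compound was tested on cln2 rad14 yeast. Inhibition of growth was calculated against vehicle-exposed controls.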

[10] = NCI Yeast Anticancer Drug Screen. Data for the bub3 strain (AID 167); settings: S. cerevisiae bub3 mutant strain, hits give high values
Method in brief: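 Part of a panel of yeast mutants defective in DNA damage repair or cell cycle regulation. Each strain is grown with compound, and inhibition is calculated relative to solvent-treated cultures.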

[11] = NCI Yeast Anticancer Drug Screen. Data for the wt2 strain (AID 169);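 note: 0% = growth of vehicle-treated yeast cultures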; settings: S. cerevisiae wt2 strain growth inhibition, hits give high values
Method in brief: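 Inhibition of yeast growth was determined after compound treatment, normalised to controls receiving only vehicle.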

[12] = NCI Yeast Anticancer Drug Screen. Data for the mlh1 strain (AID 171);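 note: 0% = growth of vehicle-treated control cultures of the same strain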; settings: S. cerevisiae mlh1 strain growth inhibition, hits give high values
Method in brief: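 Vehicle-normalised growth inhibition of a repair- or checkpoint-altered yeast strain following compound treatment.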

[13] = NCI Yeast Anticancer Drug Screen. Data for the sgs1 strain (AID 173);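 note: 0% = growth of vehicle-only control cultures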; settings: S. cerevisiae sgs1 mutant, hits give high values
Method in brief: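 Screen format: yeast with repair or checkpoint alterations, compound exposure, growth read relative to vehicle.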

[14] = NCI Yeast Anticancer Drug Screen. Data for the mlh1 rad18 strain (AID 175); settings: S. cerevisiae mlh1 rad18 strain growth inhibition, hits give high values
Method in brief: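 Vehicle-treated cultures served as the reference for growth inhibition in a yeast strain carrying DNA damage repair alterations exposed to each compound.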

[15] = NCI Yeast Anticancer Drug Screen. Data for the rad18 strain (AID 177); settings: S. cerevisiae rad18 mutant growth inhibition, hits give high values
Method in brief: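 Test articles were incubated with altered yeast defective in DNA damage repair. Results are given as inhibition of growth versus vehicle.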

[16] = NCI Yeast Anticancer Drug Screen. Data for the mgt1 strain (AID 153); settings: S. cerevisiae mgt1 mutant growth inhibition, hits give high values
Method in brief: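 mgt1 strain exposed; growth vs vehicle control recorded as inhibition.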

[17] = at 5.0 µM (retest, dose inferred, filed as 0.5)
[18] = at 50.0 µM (retest, dose inferred, filed as 5.0)

Measured: growth inhibition

O=[N+]([O-])CC(SCc1ccccc1)c1ccc2c(c1)OCO2 (stereo not drawn)
active: [1]; at 11.0 µM 92% | [1]; at 33.0 µM 99% | [1]; at 100.0 µM 97% | [2]; at 11.0 µM 70% | [2]; at 33.0 µM 98% | [2]; at 100.0 µM 98% | [3]; at 3.7 µM 91% | [3]; at 11.0 µM 97% | [3]; at 33.0 µM 98% | [3]; at 100.0 µM 98% | [4]; at 11.0 µM 94% | [4]; at 33.0 µM 98% | [4]; [18] 97% | [4]; at 50.0 µM 90% | [4]; at 100.0 µM 98% | [5]; at 11.0 µM 76% | [5]; at 33.0 µM 98% | [5]; [18] 98% | [5]; at 50.0 µM 91.7% | [5]; at 100.0 µM 98% | [6]; at 11.0 µM 71% | [6]; at 33.0 µM 97% | [6]; at 100.0 µM 97% | [7]; at 50.0 µM 92.7% | [8]; at 33.0 µM 97% | [8]; at 100.0 µM 97% | [9]; [18] 97% | [9]; at 50.0 µM 90.2% | [10]; [17] 89% | [10]; at 11.0 µM 91% | [10]; at 33.0 µM 97% | [10]; [18] 96% | [10]; at 50.0 µM 92.2% | [10]; at 100.0 µM 97% | [11]; at 33.0 µM 97% | [11]; at 100.0 µM 97% | [12]; at 11.0 µM 94% | [12]; at 33.0 µM 98% | [12]; at 100.0 µM 97% | [13]; at 11.0 µM 97% | [13]; at 33.0 µM 100% | [13]; at 100.0 µM 99% | [14]; [17] 73% | [14]; [18] 97% | [14]; at 50.0 µM 89.2% | [15]; at 11.0 µM 79% | [15]; at 33.0 µM 98% | [15]; at 100.0 µM 98%
inactive: [1]; at 1.2 µM 39% | [1]; at 3.7 µM 34% | [2]; at 1.2 µM 23% | [2]; at 3.7 µM 36% | [3]; at 1.2 µM 44% | [4]; at 1.2 µM 41% | [4]; at 3.7 µM 69% | [4]; [17] 30% | [5]; at 1.2 µM -2% | [5]; at 3.7 µM 42% | [5]; [17] 26% | [6]; at 1.2 µM -2% | [6]; at 3.7 µM 36% | [7]; [17] -4% | [7]; [18] 46% | [8]; at 1.2 µM 3% | [8]; at 3.7 µM 5% | [8]; at 11.0 µM 42% | [9]; [17] 15% | [10]; at 1.2 µM -28% | [10]; at 3.7 µM 13% | [11]; at 1.2 µM 1% | [11]; at 3.7 µM 8% | [11]; at 11.0 µM 47% | [12]; at 1.2 µM 17% | [12]; at 3.7 µM 48% | [13]; at 1.2 µM 30% | [13]; at 3.7 µM 54% | [15]; at 1.2 µM 7% | [15]; at 3.7 µM 23%

CCOC(=O)c1cnc2cc(C(F)(F)F)ccc2c1N=[N+]=[N-]
inactive: [1]; at 1.2 µM 12% | [1]; at 3.7 µM 13% | [1]; at 11.0 µM 23% | [1]; at 33.0 µM 48% | [2]; at 1.2 µM 3% | [2]; at 3.7 µM 4% | [2]; at 11.0 µM 8% | [2]; at 33.0 µM 37% | [3]; at 1.2 µM 6% | [3]; at 3.7 µM 13% | [3]; at 11.0 µM 26% | [3]; at 33.0 µM 54% | [16]; at 1.2 µM 4% | [16]; at 3.7 µM 6% | [16]; at 11.0 µM 22% | [16]; at 33.0 µM 66% | [5]; at 1.2 µM 14% | [5]; at 3.7 µM 12% | [5]; [17] -3% | [5]; at 11.0 µM 22% | [5]; at 33.0 µM 56% | [5]; [18] 4% | [5]; at 50.0 µM 20.2% | [6]; at 1.2 µM 7% | [6]; at 3.7 µM 3% | [6]; at 11.0 µM 12% | [6]; at 33.0 µM 49% | [7]; [17] -1% | [7]; [18] -3% | [7]; at 50.0 µM 43.4% | [9]; [17] -4% | [9]; [18] 1% | [9]; at 50.0 µM 25.1% | [10]; at 1.2 µM 11% | [10]; at 3.7 µM 7% | [10]; [17] -17% | [10]; at 11.0 µM 14% | [10]; at 33.0 µM 46% | [10]; [18] 48% | [10]; at 50.0 µM -3.4% | [11]; at 1.2 µM 2% | [11]; at 3.7 µM 2% | [11]; at 11.0 µM 14% | [11]; at 33.0 µM 59% | [12]; at 1.2 µM 7% | [12]; at 3.7 µM 6% | [12]; at 11.0 µM 15% | [12]; at 33.0 µM 51% | [13]; at 1.2 µM 10% | [13]; at 3.7 µM 12% | [13]; at 11.0 µM 25%
active: [1]; at 100.0 µM 85% | [2]; at 100.0 µM 87% | [3]; at 100.0 µM 82% | [16]; at 100.0 µM 92% | [5]; at 100.0 µM 90% | [6]; at 100.0 µM 93% | [10]; at 100.0 µM 74% | [11]; at 100.0 µM 93% | [12]; at 100.0 µM 87%
